The structures appear in SMILES notation. The campaign covered roughly 9,600 compounds. About 20 (0.2%) were called active. The sample holds actives, similar compounds and a random draw of the others, so the mix is not that of the screen.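 The calls were made as follows: active = highest normalized replicate activity of 15 or more, or at least half the replicates reach 15 or more; inactive = neither condition met.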

65 molecules from PubChem BioAssay AID1053180 (Broad Institute, 2014) can be followed below.

This test is described as follows: activators of Pax4 gene expression, primary screen, RT-PCR, mouse alpha TC1 cells, single point (AID 1053180).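 Also: Pax4 Ct normalized to GAPDH with activation seen as lower delta delta Ct; plate controls were plate neutral control wells for no effect and Pax4 plasmid positive control for full effect.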 Conditions: Pax4 mRNA qPCR, 6 days, at 10 µM, hits give high values, 100% = Pax4 plasmid added at qPCR. On the technique in general: Real-time PCR tracks product formation cycle by cycle.
Regarding `CN(C)C(=O)c1ccc(-c2ccc(C3[C@@H]4CN(Cc5ccccc5Cl)C[C@H]3N4)cc2)cc1` (stereo not given in full), the activation was 0.0085% (inactive). With `COc1ccc(CN(C)C[C@@H]2Oc3ccc(NC(=O)Nc4ccc5c(c4)OCO5)cc3CC(=O)N([C@@H](C)CO)C[C@@H]2C)cc1`, the activation is 0.002% (inactive). As for `CC(C)[C@@H]1CCc2cnnn2COC[C@H](Cc2ccccc2)NC1=O`, the activation was -0.0175% (inactive). For `O=C(C[C@@H]1CC[C@@H]2[C@H](COC[C@@H](O)CN2CCC(F)(F)F)O1)NCc1ccc2c(c1)OCO2`, the activation was -0.005% (inactive).

On to `COCC(=O)Nc1ccc2c(c1)[C@H]1C[C@@H](CC(=O)N[C@@H](C)c3ccccc3)O[C@@H](CO)[C@H]1O2`, for which the activation was 0.004% (inactive).

With `CO[C@H]1CN(C)C(=O)c2ccc(NC(=O)c3nc4ccccc4s3)cc2OC[C@H](C)N(Cc2cccnc2)C[C@@H]1C`, the activation is 0.009% (inactive). With `COc1cccc(-c2ccc3c(c2)[C@@H]2[C@@H](CCN2S(=O)(=O)C2=NC(C)C=N2)[C@H](CO)N3C)c1` (stereo not given in full), the activation was 0.001% (inactive). In the case of `O=C(NC[C@@H]1[C@@H](c2ccccc2)[C@@H](CO)N1Cc1ccccn1)C1CCCC1`, the activation was -0.003% (inactive).

`C[C@@H]1CN([C@@H](C)CO)C(=O)CCCn2nncc2CO[C@H]1CN(C)C(=O)c1cc(-c2ccccc2)on1`: the activation was 0.0055% (inactive).

With `CN1c2ccc(-c3ccccc3)cc2[C@@H]2[C@@H](CCN2C(=O)NC2CCCCC2)[C@H]1CO`, the activation is 0.001% (inactive). The value for `Cc1ccc(S(=O)(=O)Nc2cccc3c2O[C@@H](CN(C)C(=O)Nc2ccc(C(F)(F)F)cc2)[C@@H](C)CN([C@H](C)CO)C3=O)cc1` was 0.002% (inactive); that for `N#C[C@@H]1[C@@H](c2ccccc2-c2ccccc2F)[C@@H](CO)N1C(=O)Cc1ccccc1` was 0.0105% (inactive). Take `CN1c2ccc(-c3ccc(C#N)cc3)cc2[C@H]2[C@H](CCN2S(=O)(=O)c2ccc(F)cc2)[C@@H]1CO`: the activation is 0.036% (inactive). The value for `CN1C(=O)c2cc(NC(=O)C3CCOCC3)ccc2OC[C@@H]2O[C@H](CC(=O)NCCc3ccncc3)CC[C@H]21` was 0.0015% (inactive); that for `COc1cccc(-c2ccc3c(c2)O[C@H](CN(C)Cc2cccnc2)[C@H](C)CN([C@@H](C)CO)S3(=O)=O)c1` was 0.057% (inactive); that for `CNC[C@H]1Oc2cc(C#Cc3ccccc3OC)ccc2S(=O)(=O)N([C@H](C)CO)C[C@@H]1C` was 0.402% (inactive). With `C[C@H]1CNC(=O)[C@@H](Cc2ccc(C(F)(F)F)cc2)CCn2nncc2COC1`, the activation is 7.98% (active). Next, `COc1ccccc1-c1ccc([C@H]2[C@@H](CO)N[C@@H]2CNC(=O)C2CC2)cc1`: 0.001% (inactive). Next, `COc1ccc(S(=O)(=O)Nc2ccc3c(c2)C(=O)N([C@@H](C)CO)C[C@H](C)[C@H](CN(C)S(=O)(=O)c2ccc(Cl)cc2)OCCCC[C@H](C)O3)cc1`: 0.0535% (inactive); `COc1ccc2c3c([nH]c2c1)[C@@H](CO)NCC31CN(Cc2cc(F)ccc2F)C1`: 0.0025% (inactive). In the case of `N#C[C@@H]1[C@@H](c2ccccc2-c2cccc(F)c2)[C@H](CO)N1C(=O)C1CC1`, the activation was 0.0185% (inactive).

For the molecule `CO[C@@H](CN(C)Cc1cc(F)ccc1F)[C@H](C)CN(C(=O)Nc1ccc(C(F)(F)F)cc1)[C@H](C)CO`, the activation is 0.0205% (inactive). Consider `C[C@@H]1CN([C@@H](C)CO)C(=O)c2c(c3ccccc3n2C)-c2ccccc2CO[C@H]1CN(C)C(=O)[C@H](Cc1ccccc1)N(C)C`, for which the activation is 0.0095% (inactive). Next, `COc1ccccc1S(=O)(=O)N(C)C[C@@H]1OCc2cn(nn2)CCCC(=O)N([C@H](C)CO)C[C@H]1C`: 0.001% (inactive); `CO[C@@H]1CC[C@@H]2CCOc3c(C#N)cccc3C(=O)N(C)CCCC(=O)N(C)C[C@H]1O2`: 0% (inactive). On to `COCCNC(=O)C[C@H]1C[C@@H]2c3cc(NC(=O)CN(C)C)ccc3O[C@@H]2[C@@H](CO)O1`, for which the activation is 0.003% (inactive). Consider `C[C@@H]1CCCCO[C@H](CN(C)Cc2ccncc2)[C@H](C)CN([C@@H](C)CO)C(=O)c2cc(NC(=O)Cc3ccccc3)ccc2O1`, for which the activation was -0.0005% (inactive). For the molecule `COCCN(C[C@H]1N[C@H](CO)[C@@H]1c1ccccc1)C(=O)NC1CCCC1`, the activation is 0.002% (inactive). As to `CC(C)NC(=O)Nc1ccc2c(c1)C(=O)N([C@H](C)CO)C[C@H](C)[C@@H](CN(C)C(=O)C1CCCCC1)OCCCC[C@H](C)O2`, the activation was -0.0015% (inactive). The value for `CCCN1C[C@H](C)[C@H](OC)CN(C)C(=O)c2ccc(NS(=O)(=O)c3cn(C)cn3)cc2OC[C@@H]1C` was 0.0005% (inactive); that for `CS(=O)(=O)Nc1ccc2c(c1)[C@@H]1C[C@@H](CC(=O)NCc3cc(F)ccc3F)O[C@H](CO)[C@@H]1O2` was 0.007% (inactive).

Take `COc1ccc2c3c(n(C)c2c1)[C@H](CO)N(CC1CC1)CC31CN(C(=O)c2ccc3c(c2)OCO3)C1`: the activation was 0.0045% (inactive).

On to `C[C@H](CO)N1C[C@H](C)[C@@H](CN(C)Cc2ccc(-c3ccccc3)cc2)Oc2c(NS(C)(=O)=O)cccc2C1=O`, for which the activation was -0.001% (inactive). With `CO[C@H]1CC[C@@H]2CCOc3c(C#N)cccc3C(=O)N(C)C[C@@H](OC)[C@@H](C)C(=O)N(C)C[C@H]1O2`, the activation was -0.0005% (inactive). Consider `O=C(C[C@@H]1CC[C@@H]2[C@H](COC[C@@H](O)CN2Cc2cc(F)ccc2F)O1)NCc1ccc(Oc2ccccc2)cc1`, for which the activation was 0.098% (inactive). Take `CCCNC(=O)N1[C@H](CO)[C@@H](c2ccccc2-c2cccc(C)c2)[C@@H]1C#N`: the activation is 0.0075% (inactive).

On to `COCC(=O)N1CCC2(CC1)CN(Cc1ccccc1Cl)[C@H](CO)c1[nH]c3cc(OC)ccc3c12`, for which the activation is 0.0015% (inactive). Take `O=C(C[C@H]1CC[C@@H]2[C@H](COC[C@@H](O)CN2S(=O)(=O)c2cccc(Cl)c2)O1)N1CCOCC1`: the activation is 0% (inactive). Next, `COc1ccc2c3c(n(C)c2c1)[C@@H](CO)N(CC1CC1)CC31CN(C(=O)c2ccc3c(c2)OCO3)C1`: 8.42% (active); `COc1ccccc1-c1ccc(C2[C@@H]3CN(Cc4cccc(F)c4)C[C@H]2N3)cc1` (stereo not given in full): 0.062% (inactive).

For the molecule `Cc1cccc(-c2ccc(C3[C@@H]4CN(C(=O)Nc5ccc(F)cc5)C[C@H]3N4)cc2)c1` (stereo not given in full), the activation was 0.272% (inactive). Consider `C/C=C/c1ccc([C@@H]2[C@H](CO)N3CCCCN(S(=O)(=O)c4ccc(OC)cc4)C[C@@H]23)cc1`, for which the activation is 0.0005% (inactive). In the case of `COc1ccc2c3c([nH]c2c1)[C@H](CO)N(Cc1ccccc1F)CC31CN(CC2CC2)C1`, the activation is 0.011% (inactive).

Regarding `C[C@H](NC(=O)C[C@@H]1C=C[C@H](NC(=O)c2cccnc2)[C@@H](CO)O1)c1ccccc1`, the activation is 0.001% (inactive). Take `COc1ccc2c3c([nH]c2c1)[C@H](CO)N(C(=O)Nc1ccc(F)cc1)CC31CN(S(=O)(=O)c2ccc(C)cc2)C1`: the activation is 0.006% (inactive).

Regarding `N#C[C@@H]1[C@@H](c2ccccc2-c2ccccc2F)[C@H](CO)N1C(=O)Cc1ccccc1`, the activation was 0.001% (inactive). Next, `Cc1nn(C)cc1NC(=O)C[C@@H]1CC[C@@H]2[C@H](COc3ccc(NC(=O)c4cccc(F)c4)cc3C(=O)N2C)O1`: 0.0015% (inactive); `COc1ccc(S(=O)(=O)N2C[C@H](O)COC[C@@H]3O[C@@H](CC(=O)N[C@H]4CCN(Cc5ccccc5)C4)CC[C@H]32)cc1`: -0.0135% (inactive). Next, `O=C(c1ccccc1)N1CC(=O)N2[C@H](CO)[C@H](c3ccc(-c4ccccc4)cc3)[C@@H]2C1`: 0.0005% (inactive). Turning to `N#Cc1cccc(-c2ccc(C3[C@@H]4CNC[C@H]3N4)cc2)c1` (stereo not given in full), the activation is 0.0045% (inactive).

`O=S(=O)(c1ccc(F)cc1)N1CCCCN2[C@H](CO)[C@H](c3ccc(-c4cncnc4)cc3)[C@H]2C1`: the activation was 0.001% (inactive). The value for `O=C(C[C@@H]1CC[C@H](NC(=O)c2ccc3c(c2)OCO3)[C@@H](CO)O1)NCc1ccc(Oc2ccccc2)cc1` was 0.006% (inactive).

As for `c1cc(-c2ccc(C3[C@@H]4CN(Cc5nccs5)C[C@H]3N4)cc2)ccn1` (stereo not given in full), the activation was 0.0255% (inactive).

As for `CCCNC(=O)[C@H]1[C@H](CO)[C@H]2Cn3c(ccc(/C=C/c4ccccc4)c3=O)[C@H]2N1CC1CC1`, the activation was 0% (inactive). Take `COc1cccc(C#Cc2ccc([C@H]3[C@H](CO)N4C(=O)CN(C(=O)Cc5cccnc5)C[C@@H]34)cc2)c1`: the activation was 0% (inactive). For `CNC[C@@H]1Oc2cc(C#Cc3ccccc3OC)ccc2S(=O)(=O)N([C@H](C)CO)C[C@H]1C`, the activation is 10.4% (active). As for `O=C1CN(S(=O)(=O)c2cccc(F)c2)C[C@@H]2[C@@H](c3ccc(C4=CCCC4)cc3)[C@H](CO)N12`, the activation was 0.006% (inactive).

Turning to `C[C@@H]1CCCCO[C@@H](CN(C)CC2CCCCC2)[C@H](C)CN([C@H](C)CO)C(=O)c2cc(NS(C)(=O)=O)ccc2O1`, the activation is -0.001% (inactive). The value for `Cc1nn(C)cc1NC(=O)C[C@@H]1CC[C@@H]2[C@@H](COc3ccc(NC(=O)c4cccc(F)c4)cc3C(=O)N2C)O1` was 0.0025% (inactive); that for `C[C@H]1CN([C@@H](C)CO)C(=O)c2cccc(NC(=O)c3cnccn3)c2O[C@@H]1CN(C)C(=O)NC1CCCCC1` was 0.0055% (inactive); that for `CCN1CC(=O)N2[C@@H](CO)[C@H](c3ccc(Br)cc3)[C@@H]2C1` was 0% (inactive). With `CC(C)[C@H]1COCn2nncc2CC[C@H](C)C(=O)N1`, the activation is 0.0005% (inactive).

Take `CN(C)C(=O)c1cccc(-c2ccc([C@@H]3[C@@H](CO)N4CCCCN(CC5CCOCC5)C[C@@H]34)cc2)c1`: the activation was 0.001% (inactive). On to `COc1ccc2c3c(n(C)c2c1)[C@@H](CO)N(C)CC31CCN(C(=O)c2ccc3c(c2)OCO3)CC1`, for which the activation was 0.0125% (inactive). Next, `C[C@@H]1CN([C@@H](C)CO)C(=O)c2ccccc2-c2ccccc2CO[C@@H]1CN(C)C(=O)NC1CCCCC1`: -0.0015% (inactive).
